Only some compounds are listed: those with a hit (about 0.69% of all), similar ones and a draw of the others.
Tat export inh – blocks Tat-dependent protein export in E. coli. E. coli MC4100 TorA-mCherry Tat export, fluorescence. actives 0.036% (n = 340,000). inhibition, % at 10 µM;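 active = mean replicate inhibition at least 50% and at least half of replicates individually reaching 50%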;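 note: exported cargo escapes ClpAP degradation while cytoplasmic cargo is degraded and loses fluorescence; 0% = median of neutral control wells and 100% = median of NaSCN control wells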
E coli growth-1 – blocks Escherichia coli growth | OD600, 23 h; active compounds read low | OD600 absorbance (concentration not given with the values) | actives 0.21% (n = 330,000);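 active = OD600 absorbance below the run mean of sample wells minus 3.6 SD, in any replicate, cut at about 0.56 in these data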
PfHsp90 set2 – inhibits growth of yeast expressing Plasmodium falciparum Hsp90; S. cerevisiae expressing PfHsp90, BacTiter-Glo ATP, 48 h; yeast lacking PDR1 and PDR3 efflux regulators; inhibition, % at 9.4 µM; actives 0.32% (n = 310,000);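 active = every replicate shows inhibition above about 80%, whatever the replicate mean, limit read from the data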;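 note: 0% = DMSO neutral controls and 100% = 20 µM radicicol positive controls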
E coli growth-2 – counter-screen for AddAB inhibitors: E. coli growth inhibition; inhibition, % at 11.9 µM; E. coli V3065 growth, OD600 absorbance, 18 h; actives 0.27% (n = 330,000);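 active = inhibition above the campaign's mean inhibition across all tested compounds plus 3 SD, cut at about 9.9% in these data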;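 note: uninfected addAB+ strain grown without phage in ampicillin broth; 0% = DMSO wells and 100% = ciprofloxacin 0.95 µg/ml wells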
AddAB inh – less growth of phage-infected E. coli with AddAB; AID 435030; inhibition, % at 11.9 µM; E. coli expressing H. pylori AddAB, absorbance growth; actives 0.29% (n = 330,000); in the data active = inhibition above about 12%;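 note: 0% = vehicle wells of infected cells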
phage Ecoli inh – E. coli growth loss with phage present | growth absorbance | inhibition, % at 11.9 µM | actives 0.26% (n = 360,000) | AID 651602; in the data active = inhibition above about 11%
RecBCD conf – confirmation: growth loss of phage-infected RecBCD+ E. coli (RecBCD inhibitor screen). E. coli V66 + T4 2- phage, growth OD. AID 651982. shares compounds with phage Ecoli inh. actives 45% (n = 890). inhibition, % at 11.9 µM;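 active = mean inhibition over triplicates exceeding the hit threshold derived in the original primary screen, cut at about 11% in these data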
Ecoli viability – counter-screen for RecBCD inhibitors: inhibitors of bacterial viability; shares compounds with phage Ecoli inh; E. coli viability, absorbance (OD) growth; inhibition, % at 11.9 µM; actives 29% (n = 890); in the data active = inhibition above about 20%;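 note: E. coli strain V66 grown with compound alone and no phage infection; 0% = bacteria with DMSO vehicle only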
AddAB phage OD – growth loss of phage-infected AddAB E. coli, RecBCD counter-screen; E. coli expressing H. pylori AddAB + T4 phage, OD growth; gene 2 mutant T4, recBCD-deleted host; shares compounds with phage Ecoli inh; inhibition, % at 11.9 µM; actives 45% (n = 890);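 active = mean inhibition above the solvent-only control wells' mean plus 3 SD, cut at about 22% in these data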;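 note: higher means less bacterial growth from phage killing when AddAB is blocked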
Starred values were filed as active, the others as inactive.

`CC(=O)N1c2ccccc2C(C)C1C` (configuration not stated) gave E coli growth-1 0.662.
Cc1ccc(S(=O)(=O)Nc2ccc(Br)cc2C=Nn2cnnc2)cc1 was read as E coli growth-1 0.67.
`CCCSc1ccc(C2C3C(=O)N(CC)C(=O)C3[C@]3(C(=O)OC)CCCCN23)cc1OC` (some centres not stated) gave E coli growth-1 0.673.
Cc1nn2c(NCc3ccccn3)cc(C(C)C)nc2c1-c1ccccc1 was read as Tat export inh 0.6, E coli growth-1 0.631, PfHsp90 set2 5.0, E coli growth-2 -4.2, AddAB inh -1.2 and phage Ecoli inh -1.3.
Oc1ccc(/C=N/NC(=S)Nc2cccnc2)c(O)c1O was read as Tat export inh 2.0, PfHsp90 set2 -0.4, phage Ecoli inh 14.7*, RecBCD conf 11.3*, Ecoli viability 12.1 and AddAB phage OD 32.5*.
For Oc1ccccc1C=NNC(=S)NN=Cc1ccccc1O the results were Tat export inh -2.3, E coli growth-1 0.571, PfHsp90 set2 -2.1, phage Ecoli inh 12.7*, RecBCD conf 12.9*, Ecoli viability 13.4 and AddAB phage OD 37.6*.
`Cc1cc(C)nc(NS(=O)(=O)c2ccc(NC(=O)Cn3c(=O)oc4ccccc43)cc2)n1` gave Tat export inh -9.1, E coli growth-1 0.709, PfHsp90 set2 -9.3, E coli growth-2 -1.5, AddAB inh -0.5 and phage Ecoli inh 2.9.
Screening CCOc1ccc(NC(=O)Nc2ccc3nsnc3c2)cc1 returned Tat export inh -10.6, E coli growth-1 0.652, PfHsp90 set2 6.0, E coli growth-2 2.5, AddAB inh 5.0, phage Ecoli inh 11.2*, RecBCD conf 5.4, Ecoli viability 5.5 and AddAB phage OD -1.3.
`Cc1ccc(NC(=O)c2cc(S(=O)(=O)N3CCOCC3)cn2C)cc1F` gave Tat export inh -9.8, E coli growth-1 0.725, PfHsp90 set2 17.5, E coli growth-2 1.1, AddAB inh 1.5, phage Ecoli inh 28.9*, RecBCD conf -3.1, Ecoli viability -2.7 and AddAB phage OD -8.4.
Screening CC(C)(C)c1nnc(N/N=C/c2cc(Br)ccc2O)n(N)c1=O returned Tat export inh -19.8, PfHsp90 set2 105.1*, E coli growth-2 3.5, AddAB inh 12.0, phage Ecoli inh 11.6*, RecBCD conf 6.4, Ecoli viability 10.4 and AddAB phage OD 27.7*.
Screening O=C(Nc1cc([N+](=O)[O-])c2[nH]c(=O)c3ccccc3c2c1)C(F)(F)F returned Tat export inh 5.8, PfHsp90 set2 -0.8, phage Ecoli inh 13.7*, RecBCD conf 11.9*, Ecoli viability 15.4 and AddAB phage OD 95.7*.
O=C1Nc2ccccc2/C1=C\C(=O)c1ccccc1 was read as Tat export inh 1.6, E coli growth-1 0.65, PfHsp90 set2 1.1, E coli growth-2 -2.9, AddAB inh 2.2 and phage Ecoli inh 0.2.
COc1ccc(C(C[N+](=O)[O-])c2c(-c3ccccc3)cc3ccccn23)cc1OC (configuration not stated) was read as Tat export inh -10.1, E coli growth-1 0.735, E coli growth-2 -1.8, AddAB inh -0.3 and phage Ecoli inh 3.0.
`CN(C)c1ccc(-c2cc(O)c3ncccc3c2)cc1` gave Tat export inh -8.9, PfHsp90 set2 101.2*, E coli growth-2 10.8*, AddAB inh 7.4, phage Ecoli inh 13.9*, RecBCD conf 1.5, Ecoli viability 2.4 and AddAB phage OD 1.5.
`CC1OC(OC2C(O)C(C)OC(OC(=O)[C@]34CCC(C)(C)CC3C3=CCC5[C@@]6(C)CC(O)C(OC7OC(CO)C(O)C(O)C7O)[C@@](C)(C(=O)O)C6CC[C@@]5(C)[C@]3(CO)CC4)C2OC2OC(C)C(OC3OCC(OC4OC(CO)C(O)C(O)C4O)C(O)C3O)C(O)C2O)C(O)C(O)C1O` (some centres not stated) gave E coli growth-1 0.72.
